PubChem BioAssay AID1159580 (chemical genetic matrix, 2015)
Out of some 5,500 compounds screened, about 2,000 (36%) were called active. Roughly 18% stayed inconclusive and do not appear here. Cut-off read from the data, not from the text of the source: active = normalized growth mostly below about 0.91 (no sharp cut-off); inconclusive = no clear call, values can overlap the other calls; inactive = mostly above about 0.92. The list shows a part of the results.

Assay: chemical genetic growth profiling, strain panel (AID 1159580);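 note: tested at 20 µM; growth read once vehicle control cultures reached saturation at 30 °C; 1 = growth at the plate median or of vehicle wells; lower values mean less growth of the strain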
Conditions: S. cerevisiae deletion strains, growth OD
[1] = locus YJL095W, strain BCK1, active compounds read low

Measured: normalized growth

NC(=O)CC[C@H](N)C(=O)O
inactive: locus YHR030C, strain SLT2, active compounds read low 0.98 | locus YHR079C, strain IRE1, active compounds read low 0.977 | [1] 0.965 | locus YJR066W, strain TOR1, active compounds read low 0.941 | locus YLR113W, strain HOG1, active compounds read low 0.976 | locus YNL183C, strain NPR1, active compounds read low 0.954 | locus YOR231W, strain MKK1, active compounds read low 0.98 | locus YPL256C, strain CLN2, active compounds read low 0.972

O=c1oc2ccccc2cc1O
inactive: locus YAL021C, strain ccr4, active compounds read low 0.986 | locus YAL026C, strain drs2, active compounds read low 0.975 | locus YAL030W, strain snc1, active compounds read low 0.993 | locus YBL061C, strain skt5, active compounds read low 0.993 | locus YBR009C, strain hhf1, active compounds read low 1 | locus YBR021W, strain FUR4, active compounds read low 1.03 | locus YBR023C, strain chs3, active compounds read low 0.993 | locus YBR171W, strain sec66, active compounds read low 0.977 | locus YBR229C, strain ROT2, active compounds read low 1.03 | locus YBR231C, strain swc5, active compounds read low 1.01 | locus YBR279W, strain paf1, active compounds read low 0.994 | locus YCL011C, strain gbp2, active compounds read low 1.01 | locus YCL016C, strain dcc1, active compounds read low 0.999 | locus YCL029C, strain bik1, active compounds read low 1.02 | locus YCL061C, strain MRC1, active compounds read low 0.991 | locus YCL069W, strain vba3, active compounds read low 0.968 | locus YCR088W, strain abp1, active compounds read low 0.986 | locus YDL005C, strain med2, active compounds read low 0.986 | locus YDL035C, strain GPR1, active compounds read low 1.06 | locus YDL040C, strain nat1, active compounds read low 0.994 | locus YDL074C, strain BRE1, active compounds read low 1.13 | locus YDL101C, strain DUN1, active compounds read low 1.01 | locus YDL134C, strain PPH21, active compounds read low 1.07 | locus YDL185W, strain tfp1, active compounds read low 0.998 | locus YDL192W, strain arf1, active compounds read low 1.03 | locus YDR001C, strain nth1, active compounds read low 0.984 | locus YDR069C, strain doa4, active compounds read low 0.991 | locus YDR101C, strain arx1, active compounds read low 0.991 | locus YDR137W, strain rgp1, active compounds read low 0.969 | locus YDR159W, strain sac3, active compounds read low 1.03 | locus YDR162C, strain NBP2, active compounds read low 1.04 | locus YDR195W, strain ref2 1.01 | locus YDR297W, strain sur2, active compounds read low 0.989 | locus YDR318W, strain mcm21, active compounds read low 0.995 | locus YDR334W, strain swr1, active compounds read low 0.96 | locus YDR335W, strain msn5, active compounds read low 1 | locus YDR388W, active compounds read low 0.992 | locus YDR392W, strain spt3, active compounds read low 0.983 | locus YDR502C, strain sam2, active compounds read low 0.986 | locus YEL003W, strain gim4, active compounds read low 0.993 | locus YEL037C, strain rad23, active compounds read low 0.979 | locus YEL061C, strain CIN8 (second series), active compounds read low 0.976 | locus YER015W, strain faa2, active compounds read low 1.01 | locus YER016W, strain bim1, active compounds read low 1 | locus YER110C, active compounds read low 0.974 | locus YER111C, strain swi4, active compounds read low 0.988 | locus YER155C, strain BEM2 (second series), active compounds read low 0.989 | locus YER155C, strain BEM2, active compounds read low 1.02 | locus YER167W, strain BCK2, active compounds read low 1.03 | locus YFR010W, strain ubp6, active compounds read low 0.963 | locus YGL078C, strain dbp3, active compounds read low 0.953 | locus YGL086W, strain mad1, active compounds read low 0.994 | locus YGL167C, strain pmr1, active compounds read low 0.99 | locus YGL173C, strain kem1, active compounds read low 0.996 | locus YGL227W, strain vid30, active compounds read low 0.995 | locus YGL240W, strain doc1, active compounds read low 0.984 | locus YGL248W, strain PDE1, active compounds read low 1.04 | locus YGL253W, strain hxk2, active compounds read low 0.994 | locus YGR135W, strain pre9, active compounds read low 0.969 | locus YGR252W, strain gcn5, active compounds read low 0.924 | locus YHR013C, strain ard1, active compounds read low 1.04 | locus YHR027C, strain rpn1, active compounds read low 0.986 | locus YHR079C, strain IRE1 (second series), active compounds read low 0.986 | locus YHR094C, strain hxt1, active compounds read low 0.989 | locus YHR129C, strain ARP1, active compounds read low 1.06 | locus YHR142W, strain chs7, active compounds read low 0.974 | locus YHR200W, strain rpn10, active compounds read low 0.983 | locus YIL066C, strain RNR3, active compounds read low 1.04 | locus YIL073C, strain SPO22, active compounds read low 1.08 | locus YIL125W, strain kgd1, active compounds read low 1 | locus YIR030C, strain dcg1, active compounds read low 1 | locus YJL092W, strain hpr5, active compounds read low 0.987 | locus YJL095W, strain BCK1 (second series), active compounds read low 0.982 | [1] 1.11 | locus YJL115W, strain asf1, active compounds read low 0.98 | locus YJL129C, strain trk1, active compounds read low 0.989 | locus YJL134W, strain LCB3, active compounds read low 1.02 | locus YJL154C, strain vps35, active compounds read low 0.987 | locus YJL164C, strain tpk1, active compounds read low 0.99 | locus YJL166W, strain qcr8, active compounds read low 0.992 | locus YJL168C, strain set2, active compounds read low 0.989 | locus YJL187C, strain SWE1 (second series), active compounds read low 1.03 | locus YJL187C, strain SWE1, active compounds read low 0.996 | locus YKL009W, strain mrt4, active compounds read low 0.937 | locus YKL068W, active compounds read low 0.978 | locus YKL085W, strain MDH1 (second series), active compounds read low 0.99 | locus YKL085W, strain MDH1, active compounds read low 0.99 | locus YKL160W, strain elf1, active compounds read low 1.01 | locus YKL190W, strain CNB1, active compounds read low 1.04 | locus YKR001C, strain vps1, active compounds read low 1.02 | locus YKR026C, strain gcn3, active compounds read low 0.988 | locus YKR091W, strain srl3, active compounds read low 0.994 | locus YLL001W, strain dnm1, active compounds read low 0.985 | locus YLL026W, active compounds read low 1 | locus YLL041C, strain sdh2, active compounds read low 1.01 | locus YLR027C, strain aat2, active compounds read low 1.01 | locus YLR039C, strain RIC1, active compounds read low 1.16 | locus YLR058C, strain SHM2, active compounds read low 1.04 | locus YLR102C, strain apc9, active compounds read low 1.01 | locus YLR221C, strain rsa3, active compounds read low 1 | locus YLR258W, strain gsy2, active compounds read low 0.987 | locus YLR262C, strain YPT6 (second series), active compounds read low 0.898 | locus YLR262C, strain YPT6, active compounds read low 1.07 | locus YLR268W, strain sec22, active compounds read low 0.997 | locus YLR320W, strain mms22, active compounds read low 1 | locus YLR342W, strain FKS1 (second series), active compounds read low 1.04 | locus YLR342W, strain FKS1, active compounds read low 0.985 | locus YLR357W, strain rsc2, active compounds read low 1 | locus YLR370C, strain arc18, active compounds read low 0.983 | locus YLR371W, strain rom2, active compounds read low 1.02 | locus YLR384C, strain iki3, active compounds read low 1 | locus YLR418C, strain cdc73, active compounds read low 1.11 | locus YML016C, strain PPZ1, active compounds read low 1.03 | locus YML032C, strain rad52, active compounds read low 0.995 | locus YML120C, strain ndi1, active compounds read low 0.981 | locus YML124C, strain tub3, active compounds read low 1.01 | locus YMR058W, strain fet3, active compounds read low 0.984 | locus YMR078C, strain ctf18, active compounds read low 0.985 | locus YMR125W, strain sto1, active compounds read low 0.972 | locus YMR129W, active compounds read low 1 | locus YMR205C, strain PFK2, active compounds read low 1.01 | locus YMR223W, strain ubp8, active compounds read low 1 | locus YMR231W, strain pep5, active compounds read low 0.977 | locus YMR307W, strain GAS1, active compounds read low 1.3 | locus YNL067W, strain RPL9B, active compounds read low 1.03 | locus YNL071W, strain lat1, active compounds read low 0.978 | locus YNL128W, strain TEP1, active compounds read low 1.03 | locus YNL209W, strain ssb2, active compounds read low 0.998 | locus YNL233W, strain BNI4, active compounds read low 1.08 | locus YNL248C, strain rpa49, active compounds read low 0.958 | locus YNL250W, strain rad50, active compounds read low 1.01 | locus YNL271C, strain bni1, active compounds read low 0.987 | locus YNL298W, strain CLA4, active compounds read low 0.993 | locus YNL307C, strain MCK1, active compounds read low 1 | locus YNL322C, strain KRE1 (second series), active compounds read low 0.989 | locus YNR049C, strain mso1, active compounds read low 0.998 | locus YNR052C, strain pop2, active compounds read low 0.948 | locus YOL012C, strain htz1 1.2 | locus YOL147C, strain pex11, active compounds read low 1 | locus YOR001W, strain rrp6, active compounds read low 0.985 | locus YOR061W, strain CKA2, active compounds read low 1.02 | locus YOR069W, strain VPS5, active compounds read low 1.02 | locus YOR070C, strain gyp1, active compounds read low 0.997 | locus YOR080W, strain dia2, active compounds read low 0.984 | locus YOR083W, strain WHI5, active compounds read low 0.986 | locus YOR106W, strain vam3, active compounds read low 0.946 | locus YOR136W, strain idh2, active compounds read low 0.985 | locus YOR144C, strain elg1, active compounds read low 0.996 | locus YOR184W, strain ser1, active compounds read low 0.98 | locus YOR265W, strain rbl2, active compounds read low 0.992 | locus YOR270C, strain vph1, active compounds read low 0.87 | locus YOR290C, strain snf2, active compounds read low 0.984 | locus YOR316C, strain cot1, active compounds read low 0.991 | locus YPL051W, strain arl3, active compounds read low 0.997 | locus YPL055C, strain LGE1, active compounds read low 1.13 | locus YPL078C, strain atp4, active compounds read low 0.966 | locus YPL106C, strain sse1, active compounds read low 0.988 | locus YPL240C, strain hsp82, active compounds read low 0.997 | locus YPL241C, strain CIN2, active compounds read low 1.04 | locus YPR119W, strain clb2, active compounds read low 1.01 | locus YPR141C, strain kar3, active compounds read low 1 | locus YPR163C, strain tif3, active compounds read low 1 | locus YPR167C, strain met16, active compounds read low 0.993 | strain wtn01, active compounds read low 0.984
